# From the supplement of paper PMC8975748
# Counter-ions that a name gives are not always drawn. ± gives the standard deviation of the averaged measurements.
# What was measured:
# [1] = test system: Saccharomyces cerevisiae BY4741 SeMeCo community; experiment: mean cell size (pixel area) (pixels); higher = larger cells; settings: 10 µM; 24 h; SM minimal medium
# Outline: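 A four-plasmid fluorescent Saccharomyces cerevisiae BY4741 community was tested; each plasmid complements one auxotrophy and carries a fluorescent marker. An overnight preculture at OD600 = 1.0 was diluted to OD600 = 0.3, and 70 µl was added to 384-well plates acoustically predosed with drug (final 10 µM) in SM medium for 24 h. Cells were fixed with paraformaldehyde and imaged by automated confocal microscopy, with analysis in Harmony. Mean cell pixel area per well is averaged over 3 replicates. Same SeMeCo high-content imaging drug screen: Selleck FDA-approved drugs at 10 µM, 24 h in SM medium, 384-well plates, 3 replicates.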
# [2] = test system: Saccharomyces cerevisiae BY4741 SeMeCo community; experiment: z-score of subpopulation abundance vs DMSO median, subpopulation auxotrophic for M; higher = larger share of this subpopulation than in DMSO controls; settings: 10 µM; 24 h; SM minimal medium; subpopulation (auxotrophy): M
# Outline: (§1)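 A Saccharomyces cerevisiae BY4741 community carried four plasmids, each restoring one auxotrophy and encoding a distinct fluorescent protein. It was pre-grown overnight to OD600 1.0, diluted to 0.3, and 70 µl was added to 384-well plates acoustically predosed with library drugs (10 µM final), then grown 24 h in minimal SM medium. Cells were paraformaldehyde-fixed and imaged by automated confocal microscopy, with single-auxotroph fluorescent strains setting thresholds and autofluorescence correction. Each subpopulation's abundance was scored as a z-score against the vehicle-well median.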
# [3] = test system: Saccharomyces cerevisiae BY4741 SeMeCo community; experiment: z-score of subpopulation abundance vs DMSO median, subpopulation auxotrophic for L; higher = larger share of this subpopulation than in DMSO controls; settings: 10 µM; 24 h; SM minimal medium; subpopulation (auxotrophy): L
# Outline: as §1
# [4] = test system: Saccharomyces cerevisiae BY4741 SeMeCo community; experiment: z-score of subpopulation abundance vs DMSO median, subpopulation auxotrophic for LU; higher = larger share of this subpopulation than in DMSO controls; settings: 10 µM; 24 h; SM minimal medium; subpopulation (auxotrophy): LU
# Outline: as §1
# [5] = test system: Saccharomyces cerevisiae BY4741 SeMeCo community; experiment: z-score of subpopulation abundance vs DMSO median, subpopulation auxotrophic for HM; higher = larger share of this subpopulation than in DMSO controls; settings: 10 µM; 24 h; SM minimal medium; subpopulation (auxotrophy): HM
# Outline: as §1
# [6] = test system: Saccharomyces cerevisiae BY4741 SeMeCo community; experiment: z-score of subpopulation abundance vs DMSO median, subpopulation auxotrophic for HU; higher = larger share of this subpopulation than in DMSO controls; settings: 10 µM; 24 h; SM minimal medium; subpopulation (auxotrophy): HU
# Outline: as §1
# [7] = test system: Saccharomyces cerevisiae BY4741 SeMeCo community; experiment: z-score of subpopulation abundance vs DMSO median, subpopulation auxotrophic for UM; higher = larger share of this subpopulation than in DMSO controls; settings: 10 µM; 24 h; SM minimal medium; subpopulation (auxotrophy): UM
# Outline: as §1
# [8] = test system: Saccharomyces cerevisiae BY4741 SeMeCo community; experiment: z-score of subpopulation abundance vs DMSO median, subpopulation auxotrophic for HLU; higher = larger share of this subpopulation than in DMSO controls; settings: 10 µM; 24 h; SM minimal medium; subpopulation (auxotrophy): HLU
# Outline: as §1
# [9] = test system: Saccharomyces cerevisiae BY4741 SeMeCo community; experiment: z-score of subpopulation abundance vs DMSO median, subpopulation auxotrophic for HLM; higher = larger share of this subpopulation than in DMSO controls; settings: 10 µM; 24 h; SM minimal medium; subpopulation (auxotrophy): HLM
# Outline: as §1
# [10] = test system: Saccharomyces cerevisiae BY4741 SeMeCo community; experiment: z-score of subpopulation abundance vs DMSO median, subpopulation auxotrophic for LUM; higher = larger share of this subpopulation than in DMSO controls; settings: 10 µM; 24 h; SM minimal medium; subpopulation (auxotrophy): LUM
# Outline: as §1
# [11] = test system: Saccharomyces cerevisiae BY4741 SeMeCo community; experiment: z-score of subpopulation abundance vs DMSO median, subpopulation auxotrophic for HLUM; higher = larger share of this subpopulation than in DMSO controls; settings: 10 µM; 24 h; SM minimal medium; subpopulation (auxotrophy): HLUM
# Outline: as §1
# [12] = test system: Saccharomyces cerevisiae BY4741 SeMeCo community; experiment: z-score of prototroph abundance vs DMSO median; higher = larger share of this subpopulation than in DMSO controls; settings: 10 µM; 24 h; SM minimal medium; subpopulation (auxotrophy): Prototroph
# Outline: as §1
# [13] = test system: Saccharomyces cerevisiae BY4741 SeMeCo community; experiment: z-score of subpopulation abundance vs DMSO median, subpopulation auxotrophic for U; higher = larger share of this subpopulation than in DMSO controls; settings: 10 µM; 24 h; SM minimal medium; subpopulation (auxotrophy): U
# Outline: as §1
# [14] = test system: Saccharomyces cerevisiae BY4741 SeMeCo community; experiment: z-score of subpopulation abundance vs DMSO median, subpopulation auxotrophic for H; higher = larger share of this subpopulation than in DMSO controls; settings: 10 µM; 24 h; SM minimal medium; subpopulation (auxotrophy): H
# Outline: as §1
# [15] = test system: Saccharomyces cerevisiae BY4741 SeMeCo community; experiment: z-score of subpopulation abundance vs DMSO median, subpopulation auxotrophic for LM; higher = larger share of this subpopulation than in DMSO controls; settings: 10 µM; 24 h; SM minimal medium; subpopulation (auxotrophy): LM
# Outline: as §1
# [16] = test system: Saccharomyces cerevisiae BY4741 SeMeCo community; experiment: z-score of subpopulation abundance vs DMSO median, subpopulation auxotrophic for HL; higher = larger share of this subpopulation than in DMSO controls; settings: 10 µM; 24 h; SM minimal medium; subpopulation (auxotrophy): HL
# Outline: as §1
# [17] = test system: Saccharomyces cerevisiae BY4741 SeMeCo community; experiment: z-score of subpopulation abundance vs DMSO median, subpopulation auxotrophic for HUM; higher = larger share of this subpopulation than in DMSO controls; settings: 10 µM; 24 h; SM minimal medium; subpopulation (auxotrophy): HUM
# Outline: as §1
smiles,measurement,setting,value
CC(C)[N+](C)(CCOC(=O)C1c2ccccc2Oc2ccccc21)C(C)C [Propantheline bromide],mean cell size,[1],12.5 ± 0.22
same,z-score of subpopulation abundance,[2],1.26
same,z-score of subpopulation abundance,[3],-0.57
same,z-score of subpopulation abundance,[4],-0.92
same,z-score of subpopulation abundance,[5],0.76
same,z-score of subpopulation abundance,[6],-0.76
same,z-score of subpopulation abundance,[7],-1.12
same,z-score of subpopulation abundance,[8],-1.23
same,z-score of subpopulation abundance,[9],-0.74
same,z-score of subpopulation abundance,[10],-1.5
same,z-score of subpopulation abundance,[11],-0.56
Nc1ccc(S(=O)(=O)Nc2nccs2)cc1 [Sulfathiazole],mean cell size,[1],12.4 ± 0.21
same,z-score of prototroph abundance,[12],0.17
same,z-score of subpopulation abundance,[2],-0.25
same,z-score of subpopulation abundance,[3],-0.12
same,z-score of subpopulation abundance,[13],0.9
same,z-score of subpopulation abundance,[14],-1.09
same,z-score of subpopulation abundance,[4],0.15
same,z-score of subpopulation abundance,[15],-0.24
same,z-score of subpopulation abundance,[5],-0.53
same,z-score of subpopulation abundance,[6],-0.39
same,z-score of subpopulation abundance,[7],1.04
same,z-score of subpopulation abundance,[16],-0.09
same,z-score of subpopulation abundance,[8],0.27
same,z-score of subpopulation abundance,[17],0.33
same,z-score of subpopulation abundance,[10],0.11
same,z-score of subpopulation abundance,[11],-0.19
NC12CC3CC(CC(C3)C1)C2 [Amantadine HCl],mean cell size,[1],12.6 ± 0.17
same,z-score of prototroph abundance,[12],0.23
same,z-score of subpopulation abundance,[2],0.52
same,z-score of subpopulation abundance,[3],-0.67
same,z-score of subpopulation abundance,[13],0.19
same,z-score of subpopulation abundance,[14],-0.11
same,z-score of subpopulation abundance,[4],-0.18
same,z-score of subpopulation abundance,[15],-0.26
same,z-score of subpopulation abundance,[5],-0.31
same,z-score of subpopulation abundance,[6],-0.11
same,z-score of subpopulation abundance,[7],-0.27
same,z-score of subpopulation abundance,[16],-0.19
same,z-score of subpopulation abundance,[8],-0.31
same,z-score of subpopulation abundance,[17],-0.08
same,z-score of subpopulation abundance,[10],-0.72
same,z-score of subpopulation abundance,[11],-0.01
O=S1(=O)CCN(CN2CCS(=O)(=O)NC2)CN1 [Taurolidine],z-score of prototroph abundance,[12],0.42
same,z-score of subpopulation abundance,[2],-0.34
same,z-score of subpopulation abundance,[3],-0.57
same,z-score of subpopulation abundance,[13],0.64
same,z-score of subpopulation abundance,[14],-0.57
same,z-score of subpopulation abundance,[4],0.35
same,z-score of subpopulation abundance,[5],-1.08
same,z-score of subpopulation abundance,[6],0.18
same,z-score of subpopulation abundance,[7],0.3
same,z-score of subpopulation abundance,[16],-1.35
same,z-score of subpopulation abundance,[8],-0.43
same,z-score of subpopulation abundance,[9],-0.64
same,z-score of subpopulation abundance,[10],-0.43
same,z-score of subpopulation abundance,[11],-0.55
COc1ccc2cc3[n+](cc2c1OC)CCc1cc2c(cc1-3)OCO2 [Berberine chloride],mean cell size,[1],12.5 ± 0.26
same,z-score of prototroph abundance,[12],-0.22
same,z-score of subpopulation abundance,[2],0.33
same,z-score of subpopulation abundance,[3],0.44
same,z-score of subpopulation abundance,[13],-0.13
same,z-score of subpopulation abundance,[14],0.04
same,z-score of subpopulation abundance,[4],-0.32
same,z-score of subpopulation abundance,[15],0.14
same,z-score of subpopulation abundance,[5],-0.15
same,z-score of subpopulation abundance,[6],-0.79
same,z-score of subpopulation abundance,[16],0.31
same,z-score of subpopulation abundance,[8],0.27
same,z-score of subpopulation abundance,[17],-0.38
same,z-score of subpopulation abundance,[10],-0.34
same,z-score of subpopulation abundance,[11],-0.12
CN[C@@H]1[C@H](O[C@H]2[C@H](O[C@H]3[C@H](O)[C@@H](O)[C@H](N=C(N)N)[C@@H](O)[C@@H]3N=C(N)N)O[C@@H](C)[C@]2(O)C=O)O[C@@H](CO)[C@H](O)[C@H]1O [Streptomycin sulfate],mean cell size,[1],11.99 ± 0.031
same,z-score of prototroph abundance,[12],0.05
same,z-score of subpopulation abundance,[2],-0.43
same,z-score of subpopulation abundance,[3],-1.14
same,z-score of subpopulation abundance,[13],1.16
same,z-score of subpopulation abundance,[14],0.36
same,z-score of subpopulation abundance,[4],-0.25
same,z-score of subpopulation abundance,[15],-0.12
same,z-score of subpopulation abundance,[5],0.19
same,z-score of subpopulation abundance,[6],0.65
same,z-score of subpopulation abundance,[7],0.8
same,z-score of subpopulation abundance,[16],-0.36
same,z-score of subpopulation abundance,[8],-0.4
same,z-score of subpopulation abundance,[17],0.39
same,z-score of subpopulation abundance,[10],-0.33
same,z-score of subpopulation abundance,[11],-0.41
O=C(O[C@H]1CN2CCC1CC2)N1CCc2ccccc2[C@@H]1c1ccccc1 [Solifenacin succinate],mean cell size,[1],12.1 ± 0.28
same,z-score of subpopulation abundance,[2],0.77
same,z-score of subpopulation abundance,[3],-0.16
same,z-score of subpopulation abundance,[13],0.4
same,z-score of subpopulation abundance,[14],-0.91
same,z-score of subpopulation abundance,[4],0.43
same,z-score of subpopulation abundance,[5],0
same,z-score of subpopulation abundance,[6],0.28
same,z-score of subpopulation abundance,[7],1.06
same,z-score of subpopulation abundance,[16],0.67
same,z-score of subpopulation abundance,[8],0.46
same,z-score of subpopulation abundance,[9],0.25
same,z-score of subpopulation abundance,[10],0.68
same,z-score of subpopulation abundance,[11],0.94
